The results in this text go back to PubChem BioAssay AID602250 (The Scripps Research Institute Molecular Screening Center, 2012).

SMILES strings stand for the structures. The campaign covered roughly 360,000 compounds. About 2,200 (0.61%) were called active. This excerpt belongs to a sample that is enriched for actives. A number with no mark means an inactive call.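 How the source made its calls: active means inhibition above a per-plate cutoff, the plate's mean sample inhibition plus 3 SD (cut at about 24% in these data); inactive means the rest.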

The inhibition is the relative decrease from the control value, in per cent.

The nature of this assay: calcium signal blockers in parental CHO-K1 cells – cell-based, Fluo-8 calcium fluorescence, full deck, 1536-well, counter-screen for M1 antagonist project, primary screen (AID 602250).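 Further: 0% = DMSO plus EC80 ATP and 100% = DMSO alone without ATP.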 To be noted: ATP-induced calcium, Fluo-8 fluorescence, at 3 µM, active compounds read high. In general terms: Counterscreens check selectivity or assay interference.
On to `COc1ccc(C(C[N+](=O)[O-])n2nc(C)cc2C)cc1` (stereo not drawn), for which the inhibition was -0.39%. Regarding `O=C(COc1ncnc2c(Cl)cc(Cl)cc12)N1CCN(S(=O)(=O)c2ccccc2)CC1`, the inhibition is -14%.

In the case of `Cc1ccc(Cn2nnc3c(=O)[nH]c(C4CCN(S(=O)(=O)/C=C/c5ccccc5)CC4)nc32)cc1`, the inhibition was -19.1%. For `COc1ccc(CN(C)C(=O)c2cc(-c3ccc(C)cc3C)nc3ccccc23)c(OC)c1OC` the value was 5.32%; for `CCCCn1nnnc1C(c1cccc(OC)c1OC)N1CCN(C/C=C/c2ccccc2)CC1` (stereo not drawn), -19.7%; for `CS(=O)(=O)c1ccccc1C(=O)Nc1ccc2sccc2c1`, -10.2%.

As to `CC(=O)NCCc1ccc(S(=O)(=O)Nc2ccc(C)c(S(=O)(=O)N3CCOCC3)c2)cc1`, the inhibition was 11%. Consider `CCC1Oc2ccc(Cl)cc2N(CC(=O)O)C1=O` (stereo not drawn), for which the inhibition is -18.5%.

In the case of `Cc1cccc2cc3c(N)c(C(=O)N4CCCc5ccccc54)sc3nc12`, the inhibition is 13.5%. Consider `O=c1[nH]c(=O)n(Cc2ccco2)c2c1C(C(F)(F)F)(C(F)(F)F)N=C(c1ccco1)N2`, for which the inhibition was 30.1% (active). For `CC(=O)c1c(C)[nH]c(C(=O)COC(=O)c2cccc(S(=O)(=O)N(C)c3ccccc3)c2)c1C`, the inhibition was 43.1% (active).

`O=C(c1ccc(F)cc1)N1CCC(n2nnc3ccccc32)CC1`: the inhibition was 5.53%. Next, `O=C(NCC(=O)N1CCC2(CC1)NCCc1[nH]cnc12)c1ccc(Br)cc1`: -11.4%; `CCOc1ccc2[nH]c(=O)c(CN(CCCO)C(C)=O)cc2c1`: 7.13%. As to `CSc1nsc(NC(=O)Nc2ccccc2)n1`, the inhibition is 28.2% (active). Next, `O=c1[nH]cccc1-c1nc2ccccc2n1Cc1ccc(Cl)cc1`: 6.91%; `COc1ccc(-c2nc(SCC(=O)N3CCOCC3)n[nH]2)cc1`: -11.8%. Turning to `OC(CN=c1sc2ccccc2n1CC(O)COc1ccccc1)COc1ccccc1` (stereo not drawn), the inhibition was 62.5% (active). For `O=c1[nH]c(CSc2ccccc2)nc2c1oc1ccccc12` the value was -8.98%; for `CC(C)(C)NC(=O)Cn1nnc(-c2ccccc2Cl)n1`, -23%; for `CCOC(=O)[C@H]1[C@H]2COc3ccc(Br)cc3[C@@H]2N2C(=O)CN(C)C(=O)[C@@]12C`, -3.65%.

For the compound `Cn1c(NCc2cccnc2)nc2cc(-c3ccc(F)cc3)sc2c1=O`, the inhibition was -2.34%. Next, `O=C(NCc1ccccc1)C1c2ccccc2OCC(=O)N1C1CC1` (stereo not drawn): 0.77%; `COc1cccc(N2CCN(C(=O)C3CCCN(S(=O)(=O)c4cnc[nH]4)C3)CC2)c1` (stereo not drawn): 2.59%. For `O=C(c1ccc(S(=O)(=O)N2CCOCC2)cc1)N1CCN(c2ccccc2)CC1` the value was 24.7% (active). Next, `Cn1c(SCC(=O)N2CCCCC2)nc2c(c1=O)SCC2`: 8.86%; `COc1c(O)cc2oc(-c3ccc(O)c(O)c3)cc(=O)c2c1O`: 24.9% (active); `COc1ccc(CNC(=O)COC(=O)C(CCSC)N2C(=O)c3ccccc3C2=O)cc1` (stereo not drawn): -6.61%. With `Cc1c(NC(=O)CSCc2ccccc2)cccc1C(=O)O`, the inhibition is -4.2%. For `N#Cc1cc([N+](=O)[O-])ccc1NCC1CCCO1` (stereo not drawn) the value was -8.37%.

As to `COc1ccccc1OCC(=O)OCc1cc(-c2ccco2)on1`, the inhibition is -11.2%. For `COc1ccc(COCCN2CCN(S(=O)(=O)c3ccccc3)CCC2=O)cc1`, the inhibition was -8.23%. In the case of `O=C(COC(=O)CCCSc1nc2ccccc2[nH]1)Nc1ccc(Oc2ccccc2)cc1`, the inhibition is 0.31%. For `O=C(Cn1nc(C(F)(F)F)c2c1CCC2)NCc1ccc(F)cc1` the value was 25% (active); for `CCOC(=O)c1cnc(SCC(=O)Nc2cccc(OC)c2)nc1N`, 11.2%; for `COc1ccc(OCc2cc(C(=O)N3CCCC3)no2)c2ccccc12`, -10.3%. For `CN(Cc1ccc(F)cc1)C(=O)COc1ccc2ccccc2c1` the value was -15.2%; for `Cc1ccc(S(=O)(=O)c2c[nH]c3ccc(Cl)cc3c2=O)cc1`, 0.53%; for `O=C(Nc1cccc(Cl)c1)Nc1ccccc1NS(=O)(=O)c1cccs1`, 36.7% (active).

For `CCn1c(CNC(=O)c2cc(OC)c(OC)c(OC)c2)cc2cc(C)ccc21`, the inhibition was 36.1% (active). Next, `COC(=O)Cc1ccc(NC(=S)NCc2ccco2)cc1`: 2.26%; `O=C(C1CC1)N1N=C2CCCCC2C1(O)C(F)(F)F` (stereo not drawn): 3.71%. For `O=C1OC(Cc2ccccc2)C(c2ccccc2)C1=O` (stereo not drawn) the value was -2.69%; for `CCC1(C(=O)c2ccccc2)C(c2cccc([N+](=O)[O-])c2)C1(C(=O)OC)C(=O)OC` (stereo not drawn), -5.15%. Next, `COc1cc(CNc2ncn[nH]2)ccc1OCc1ccccc1C`: -1.69%; `COc1ccccc1C(=O)Nc1cccc(C(=O)N2CCOCC2)c1`: -9.07%.

In the case of `Cc1cc(NC(=O)Nc2c[nH]c(=O)[nH]c2=O)ccc1Br`, the inhibition is -4.71%. For `CN(N)c1nc(N2CCCC2)nc(N2CCCC2)n1` the value was 25.6% (active).

As to `Cc1ccc(S(=O)(=O)N2CCC(=O)N([C@H](COCc3ccccc3)C(C)C)CC2)cc1`, the inhibition is 41.5% (active). For the compound `CCOC(=O)c1c(NC(=O)C2CC=CCC2C(=O)O)sc(C)c1CC` (stereo not drawn), the inhibition was -0.11%.

On to `COc1ccc(NC(=O)/C(C#N)=C\c2cc(OC)c(OCc3ccc(C(=O)O)cc3)cc2Br)cc1`, for which the inhibition was 24.8% (active). For `O=C(NCCCN1CCOCC1)c1cc(-c2ccc(Cl)cc2)on1` the value was -8.77%; for `Cc1c(Cl)cccc1NC(=O)NCc1ccc(C)n1C`, 3.33%. Consider `CN(Cc1cccnc1)C(=O)c1cc(COc2ccc3ncccc3c2)on1`, for which the inhibition is 37.4% (active). For `Cc1ccc(C(=O)Nc2ccn(C)n2)cc1` the value was -13.4%; for `COc1ccccc1CNC(=O)c1cc(-c2cc(Cl)ccc2C)n[nH]1`, -17.7%; for `O=C(Nc1ccc(-n2cccn2)cc1)C1CCN(Cc2ccsc2)CC1`, 9.41%. Consider `COc1cc(C(=O)NCCOC(=O)c2cccc(N(C)C)c2)cc(OC)c1OC`, for which the inhibition is -4.91%. For the compound `FC(F)(F)COc1nc(N2CCCCC2)nc(N2CCNCC2)n1`, the inhibition was -9.46%.

For the compound `CC(C)CN(CC(C)C)CC(O)CN(c1ccccc1)S(=O)(=O)c1ccccc1[N+](=O)[O-]` (stereo not drawn), the inhibition was -22.2%. Next, `CC(=O)c1ccc(NC(=O)CCNS(=O)(=O)c2cc(Br)cnc2N)cc1`: 0.07%; `CCN1CCN(C2CCCCC2NS(=O)(=O)c2ccc(Cl)cc2)CC1` (stereo not drawn): -7.77%; `Cc1cccc(C)c1Nc1nnc(SCC(=O)NCCCN2CCCC2=O)s1`: -7.35%. For `O=C1CC(c2ccccc2)=NN1c1ccc([N+](=O)[O-])cc1`, the inhibition is 26.7% (active). Next, `CC1(C)CC(=O)C2=C(C1)N=C1SCCC(=O)N1C2c1ccc(C(F)(F)F)cc1` (stereo not drawn): -16.7%. Next, `CC(C)n1c(=O)[nH]c2cc(C(=O)Nc3ccccc3)ccc21`: 2.48%; `O=C(NCC1CCCO1)c1cc2c([nH]c3ccccc32)c(-c2ccc(F)cc2)n1` (stereo not drawn): 31.3% (active). For `Cc1ccc(Nc2nc(CSc3nnnn3-c3ccccc3)cc(=O)[nH]2)cc1` the value was 2%; for `O=C(NNc1nc(N2CCCC2)nc(N2CCCC2)n1)c1ccccc1`, -8.06%; for `CN(C)c1ccc(CSc2ccccc2)cc1`, -21.6%.

Take `Cc1cccc(OCC(O)Cn2c(=N)n(CCN3CCOCC3)c3ccccc32)c1` (stereo not drawn): the inhibition is -12.8%. Next, `N/C(=N\OC(=O)Cc1ccccc1[N+](=O)[O-])c1ccc(Br)cc1`: -3.46%; `COC(=O)C1=C(N)Oc2cc(C)oc(=O)c2C1c1cccnc1` (stereo not drawn): -3.67%; `O=C1c2ccccc2C(=O)N1CC1c2ccccc2CCN1S(=O)(=O)c1ccccc1` (stereo not drawn): -4.18%. Next, `COc1ccc(NS(=O)(=O)c2ccc(N3CCN(CCO)CC3)c([N+](=O)[O-])c2)cc1`: 4.94%; `C=CCO/N=C(\C)c1c(O)c(C)c(-c2ccccc2)n(-c2ccccc2)c1=O`: 28% (active).

Consider `Cc1onc(-c2c(F)cccc2Cl)c1C(=O)N(C)CC(=O)Nc1cccc(F)c1`, for which the inhibition was -0.6%.

For the compound `COc1ccc(N2CCN(C(=S)Nc3ccc(S(N)(=O)=O)cc3)CC2)cc1`, the inhibition was -21.9%.

With `CCc1nnc(NC(=O)CSCc2cc(=O)n3cc(C)sc3n2)s1`, the inhibition was -12.4%.

For `Cc1nn(-c2ccccc2)c(C)c1/C=N/NC(=O)CSc1nc2ccccc2c(=O)n1-c1ccccc1`, the inhibition was 14.8%.

For the compound `CCCCNC(=O)CSc1nc2ccc(NC(=O)CSc3nnc(N)s3)cc2s1`, the inhibition was -6.75%.

With `CCN(CC(=O)NC(C)C)C(=O)CCNC(=O)c1ccc(Cl)cc1`, the inhibition is -14.6%. In the case of `COc1ccc(-c2nn(C)c(=O)c3ccccc23)cc1CNC(=O)C1CCCCC1`, the inhibition is 3.7%. Next, `O=c1cc(CN2CCN(S(=O)(=O)/C=C/c3ccccc3)CC2)c2ccc(O)cc2o1`: 6.97%; `Cc1nc(CN(C)C(=O)CC2C(=O)NCCN2Cc2ccc(F)cc2)cs1` (stereo not drawn): -6.22%; `NC(=O)c1ncn([C@@H]2O[C@H](CN=C3NS(=O)(=O)c4ccccc43)[C@@H](O)[C@H]2O)n1`: -7.18%.

Consider `O=C(CCc1nnc(Cc2ccc3c(c2)OCO3)o1)NCCc1ccccc1Cl`, for which the inhibition is -0.82%. Turning to `Cc1ccc(Sc2cc(N3CCOCC3)nc(-c3ccccc3)n2)cc1`, the inhibition was -3.23%.
